From PubChem BioAssay AID651813 (National Center for Advancing Translational Sciences (NCATS), 2012) come the findings set out here.

The whole screen tested about 2,100 compounds, of which about 1,100 (52%) were called active. Inconclusive results (about 27%) are left out. The set was probably picked from earlier hits. The list shows a part of the results. Unmarked numbers belong to inactive results. Calls come from the whole dose curve; as a rule, active = well fitted inhibition curve with a large enough effect; inconclusive = small, poorly fitted or top-dose-only effect; inactive = no such curve, though single readings can be large or run the other way.
Potency is the fitted concentration of half-maximal effect.

The target of the assay is DNA dC->dU-editing enzyme APOBEC-3G (Homo sapiens) (UniProt Q9HC16). As to the kind of experiment: qHTS for inhibitors of Vif-A3G interactions: Cherry picks counterscreen.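 For max response: max response given as percent of control signal.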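 Note: hits raise yellow fluorescence by blocking Vif-driven A3G-eYFP degradation; nearly all actives have a fitted effect of over 70% in size.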 Particulars: HeLa A3G-eYFP + Vif (tagged APOBEC3G with the HIV-1 protein that degrades it), eYFP fluorescence, 24 h. An excerpt: The recent discovery and characterization of host restriction factors, which provide a potent defense to invading retroviruses, has provided new targets for antiviral drug development. APOBEC3G (A3G) and APOBEC3F (A3F) are potent cytidine deaminases that block HIV-1 replication; HIV-1 expresses the Vif protein, which counteracts A3G and A3F by binding to them and inducing their proteasomal degradation. The Vif-A3G and Vif-A3F interactions provide two potential targets for development of small molecules which can interfere with the ability of Vif to degrade A3G or A3F. […] To identify inhibitors that can interfere with Vif mediated degradation of A3G and A3F, we have developed Hela cell lines that stably express A3G or A3F tagged with eYFP at the C-terminal end (A3G-eYFP or A3F-eYFP, respectively) and Vif. In the absence of an inhibitor, Vif induces degradation of A3G-eYFP and A3F-eYFP, and the cells are not fluorescent. In the presence of an inhibitor, it is expected that Vif will be unable to degrade A3G-eYFP and/or A3F-eYFP, resulting in an increase in yellow fluorescence. In this counterscreen assay, Vif A3G was screened against the cherry picks ordered from the MLSMR. NIH Chemical Genomics Center [NCGC] NIH Molecular Libraries Probe Centers Network [MLPCN] MLPCN Grant: MH093245 Assay Submitter (PI): Vinay Pathak, National Cancer Institute
DNA dC->dU-editing enzyme APOBEC-3G (Homo sapiens), sequence (Q9HC16 whole entry, looked up): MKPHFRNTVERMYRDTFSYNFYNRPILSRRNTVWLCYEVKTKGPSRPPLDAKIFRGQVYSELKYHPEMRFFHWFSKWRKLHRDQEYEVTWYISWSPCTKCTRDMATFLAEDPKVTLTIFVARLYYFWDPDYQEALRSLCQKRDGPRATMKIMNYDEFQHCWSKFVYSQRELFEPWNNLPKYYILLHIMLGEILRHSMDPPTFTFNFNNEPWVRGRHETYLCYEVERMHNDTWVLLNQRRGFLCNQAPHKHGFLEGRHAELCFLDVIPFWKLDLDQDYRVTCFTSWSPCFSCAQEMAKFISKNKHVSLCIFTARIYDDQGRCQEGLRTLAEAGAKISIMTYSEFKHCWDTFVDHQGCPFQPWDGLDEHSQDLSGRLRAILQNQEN
A3G-Vif cells were harvested from T225 flask and resuspended in phenol free OPTI-MEM medium with 5% FBS. Then 5 uL of 140,000 cells/mL resuspended cells was dispensed into each well of low base Aurora COC 1,536-well plates (black walled, clear bottom) using a Multidrop Combi dispenser. After overnight culture at 37 deg C with 5% CO2, a total of 23 nL of compounds at 5 selected concentrations from the NPC or positive control (2 mM stock of MG132) in DMSO was transferred to each well of the assay plate using a pintool (Kalypsys, San Diego, CA), and the plates were further incubated at 37 deg C with 5% CO2 for 24 hours. After that, the plates were measured on Acumen Explorer (TTP Lab Tech). The fluorescence was detected by 488 nm/Ex and […].
Background: In qHTS, concentration-response curves come from the screen itself.
In the case of `CCCN1C(=O)/C(=C/C=C2\N(CC)c3ccccc3C2(C)C)SC1=S`, the Potency is 1.58 µM (active).

For the compound `CO/N=C\CC(=O)Nc1ccc(Cl)c(Cl)c1`, the Potency is 9.94 µM (active). As for `CCCCCCCNc1ccc(/C=C/c2ccnc3ccccc23)cc1`, the Potency is 11.6 µM (active). As for `CCSC1=N/C(=C\C=C2/Oc3ccccc3N2CC)C(=O)S1`, the Potency is 8.2 µM (active). Regarding `O=[N+]([O-])c1cc(Cl)c2cccnc2c1O`, the max response is 30.7%. On the same count and under the same terms, the value for `CN1/C(=C\C=C2/SC(=S)N(CC(=O)O)C2=O)C(C)(C)c2ccccc21` was 52.2%; that for `O=C(NC(=S)N1CCN(C2CCCCC2)CC1)c1ccccc1` was -11.9%. Regarding `COc1cnc(-c2ccccn2)nc1Oc1ccc(F)cc1F`, the max response was -4.73%. Regarding `COc1cc(/C=C2\COC/C(=C\c3ccc(O)c(OC)c3)C2=O)ccc1O`, the Potency is 8.86 µM (active). Regarding `O=C(NNc1ncc(C(F)(F)F)cc1Cl)c1c(Cl)cccc1Cl`, the Potency was 14 µM (active). As for `Cc1ccc(N/C(N)=N/c2nc(CSc3nnc(C)s3)cc(=O)[nH]2)c(C)c1`, the Potency was 2.8 µM (active). On to `CSc1nc2ccccc2cc1/C=C(\C#N)c1cccc(C)c1`, for which the Potency was 12.5 µM (active). On to `COc1ccc(C(=O)c2sc3nc(C)cc(-c4cccs4)c3c2N)cc1`, for which the Potency was 20.6 µM (active).

Regarding `CN(C)CCN(C(=O)/C=C/c1cccs1)c1nc2c(F)cc(F)cc2s1`, the max response is -22.8%. `CS(=O)(=O)N1N=C(c2ccccc2)CC1c1ccc2c(c1)OCO2` (stereo not given): the Potency was 12.5 µM (active).

With `O=C(NCc1cccnc1)c1cccc(NS(=O)(=O)c2ccc(Br)cc2)c1`, the Potency is 4.44 µM (active). Regarding `COc1ccc2cc(-c3nc(Cl)c4c5c(sc4n3)CC(C)CC5)c(=O)oc2c1` (stereo not given), the Potency was 20.6 µM (active). `CC(=O)Nc1cccc(-c2ccnc3c2CC(C(=O)NCc2cccs2)O3)c1` (stereo not given): the Potency is 2.23 µM (active). With `N#Cc1c(C(F)(F)F)cc(-c2ccco2)nc1SCc1ccccn1`, the Potency is 16.4 µM (active). As to `CCCC(=O)NC(c1ccc(OC)cc1)c1ccc2cccnc2c1O` (stereo not given), the max response is -9.5%. As to `CCN(C)c1ccc(/C=N\n2nnnc2N)cc1`, the Potency was 5.59 µM (active).

As for `CC(=O)n1c2ccccc2c2nc3ccccc3nc21`, the Potency is 2.59 µM (active).

For `Nc1c(N(CCC2=CCCCC2)C(=O)c2ccc([N+](=O)[O-])o2)c(=O)[nH]c(=O)n1Cc1ccccc1`, the Potency was 13 µM (active). The same measure, in the same setting: the value for `Cc1ccc2c(c1)C=CC(C#N)N2C(=O)c1ccccc1` (stereo not given) was 4.98 µM (active). On to `Cc1cc(/C=C2\NC(=S)N(C)C2=O)ccc1N1CCCC1`, for which the Potency is 5.59 µM (active). As for `Cc1cc(C)c[n+](-c2nc3ccccc3nc2[N-]S(=O)(=O)c2ccc(Br)s2)c1`, the Potency was 23.1 µM (active).

Take `Cc1ccc(NC(=S)N/N=C2\CCCCC2C)cc1` (stereo not given): the max response was -4.1%. In the case of `COc1cc(/C=C2/SC(=S)N(CCC(=O)Nc3ccccc3)C2=O)cc(OC)c1OC`, the Potency was 20.6 µM (active). In the case of `Cc1ccc(S(=O)(=O)Nc2nc3ccccc3nc2Nc2cccc(S(=O)(=O)N3CCCC3)c2)cc1`, the Potency is 23.1 µM (active).

For the compound `O=C(COc1ccc(C(=O)c2ccccc2)cc1)NCc1ccc(F)cc1`, the Potency was 2.5 µM (active). With `Cc1cn2c(N)c(C=C3C=C(Cl)C(=O)C(Cl)=C3)c(=O)nc2s1`, the max response is 34.2%. With `Cc1ccc(CNC(=O)c2cccc3c2C(=O)c2ccc(N4CCCCC4)cc2S3(=O)=O)cc1`, the Potency was 18.4 µM (active). In the case of `CCOC1=C2CN(S(=O)(=O)c3ccc(C)cc3)[C@H](c3cccc4ccccc34)C[C@H]2C(C#N)(C#N)C(C#N)(C#N)C1`, the max response is -20.1%. Still for that read-out and setting: the value for `CC(C)C1C(=O)N(Cc2cn(CCC3OCCCO3)nn2)CCS(=O)(=O)N1Cc1ccc(-c2cccc(CO)c2)cc1` (stereo not given) was -8.99%.

On to `COc1ccc2nc(SCC(=O)N3CC(=O)Nc4ccccc43)c(C#N)cc2c1`, for which the Potency was 18.4 µM (active).

In the case of `COc1ccc(S(=O)(=O)Nc2cccc(-c3ccc4nncn4n3)c2)cc1F`, the Potency was 4.44 µM (active). Turning to `C[n+]1ccc(/C=C/c2c[nH]c3ccccc23)cc1`, the Potency was 8.2 µM (active).

For the compound `CCCN1CCc2c(sc(NC(=O)c3ccc(S(=O)(=O)N(C)c4ccccc4)cc3)c2C(=O)NC)C1`, the Potency is 18.4 µM (active). For `CC1=C/C(=C\C=C(C#N)C#N)N(C)c2ccccc21`, the Potency was 2.06 µM (active). Take `Oc1ccc(-c2nc(-c3ccc(O)c(O)c3)cs2)cc1`: the Potency was 0.994 µM (active).

Take `COc1ccc(C(=O)C(C)[n+]2ccc(C)c3ccccc32)cc1[N+](=O)[O-]` (stereo not given): the max response is 3.16%.

For the compound `Cc1csc(NC(=O)CCC(=O)N(CC(=O)NC2CCCC2)Cc2ccccc2)n1`, the max response was -14.8%. `Cc1ccc(C(=O)CSc2nc(-c3ccccc3)ccc2C#N)cc1`: the Potency is 10.3 µM (active). For `O=C(O)c1cc(-c2ccc(/C=C3/SC(=S)N(Cc4ccccc4)C3=O)o2)ccc1Cl`, the Potency was 18.4 µM (active). On to `COc1ccc(Cn2c(=O)cc(N)n(-c3ccccc3C)c2=O)cc1`, for which the Potency was 11.2 µM (active). Turning to `COc1ccccc1-c1nnc2sc(-c3cc4ccccc4o3)nn12`, the Potency is 1.98 µM (active). As for `COc1ccc(N=Cc2c(O)n(-c3cccc(C)n3)c(=O)c3ccccc23)c(OC)c1`, the Potency was 6.51 µM (active).

With `CCOCCCNC(=O)/C(C#N)=C/c1ccc([N+](=O)[O-])o1`, the Potency was 23.1 µM (active). With `COc1ccc(N(C)S(=O)(=O)c2cccc3cccnc23)c(OC)c1`, the Potency was 14 µM (active).

With `O=C1CC(c2ccccc2F)c2cc3c(cc2N1)CCC3` (stereo not given), the Potency was 2.8 µM (active). Consider `CCCCCCc1cc2cc(-c3nnc(-c4ccccc4)o3)c(=O)oc2cc1O`, for which the Potency is 1.98 µM (active). With `O=C1NC(c2ccccc2Br)=N/C1=C\c1ccco1`, the max response was -4.52%. For the compound `CCn1c(/C=C/c2ccc([N+](=O)[O-])o2)nc2ccccc2c1=O`, the Potency was 20.6 µM (active). Turning to `COc1cc(C2Nc3ccc4ncccc4c3C3=C2C(=O)CCC3)ccc1O` (stereo not given), the Potency was 14 µM (active). As for `O=C1/C(=C/c2c[nH]c3ccccc23)CCC/C1=C\c1c[nH]c2ccccc12`, the Potency is 20.6 µM (active).

On to `Cc1ccc(NC(=O)CSc2ccccc2NC(=O)c2cccc(Cl)c2)cc1Cl`, for which the max response was 5.07%. Regarding `COc1cc(OC)c(OC)cc1/C=C1\CC(C)C/C(=C\c2cc(OC)c(OC)cc2OC)C1=O` (stereo not given), the Potency was 20.6 µM (active). As to `CCc1ccc(C2=NN(S(C)(=O)=O)C(c3cccs3)C2)cc1` (stereo not given), the Potency is 14 µM (active). As to `CCC(=O)NC(c1ccc(OC)cc1)c1c(O)ccc2ccccc12` (stereo not given), the Potency is 9.94 µM (active).

Regarding `CN1CCN(c2ccc([N+](=O)[O-])cc2C(=O)c2ccc(Br)cc2)CC1`, the Potency was 4.98 µM (active). For `COc1ccc(-c2coc3cc4oc(=O)cc(-c5ccccc5)c4cc23)cc1F`, the Potency is 2.23 µM (active).

As to `COC(=O)c1cc(Nc2nc3ccccc3nc2NS(=O)(=O)c2ccc(C)cc2)ccc1Cl`, the max response is -22.7%. On to `Nc1nn(-c2ccccc2)c(N)c1N=Nc1ccccc1`, for which the Potency is 8.86 µM (active).

Consider `COc1ccc2c(C)cc(SCC#N)nc2c1`, for which the Potency was 18.4 µM (active). Take `COc1cc(C(=O)NCC(=O)N2CCN(S(=O)(=O)c3cc(C)ccc3C)CC2)cc(OC)c1OC`: the Potency was 9.94 µM (active). Regarding `Cn1c(=O)c2c(nc(NC3CCCC3)n2C)n(C)c1=O`, the max response is -1.35%.

For `C=C(/C=C/c1ccc(N(C)C)cc1)c1nc2ccccc2s1`, the Potency was 16.4 µM (active). Take `CCC(C)n1c(NC(=O)c2ccccc2)c(C#N)c2nc3ccccc3nc21` (stereo not given): the Potency is 18.4 µM (active). As for `CCOC(=O)CN1C(=O)S/C(=C/c2ccc(N3CCCCC3)o2)C1=O`, the max response is 55%. Turning to `C/C(=N/NC(N)=S)c1ccc(Br)s1`, the max response is 13.4%. With `CN(C)c1ccc(/C=C/c2ccnc3ccc(-c4ccccc4)cc23)cc1`, the Potency is 5.8 µM (active). With `CCOC(=O)c1cc(-c2ccccc2C)n(CC2CC(c3ccc(OC)cc3)=NO2)n1` (stereo not given), the max response was -3.65%. Turning to `COc1ccc(S(=O)(=O)N2c3ccccc3OCC2CC(=O)O)cc1` (stereo not given), the Potency was 12.5 µM (active). For the compound `CCOc1ccc(C2CC(c3c(O)c4ccccc4oc3=O)=NN2c2ccccc2)cc1OC` (stereo not given), the Potency is 5.17 µM (active). The same measure, in the same setting: the value for `COc1cc(S(=O)(=O)Nc2ccccc2N2CCCCC2)ccc1NC(C)=O` was 2.23 µM (active); that for `Cc1c2ccccc2nc2c(F)c(NC(C)C)c(F)c(F)c12` was 8.2 µM (active).

As for `N#C/C=C/N1CCN(C(=O)c2ccco2)CC1`, the max response is -14.7%. Take `Cc1c(N=C2N=C(NC(=O)c3cccs3)c3ccccc32)c(=O)n(-c2ccccc2)n1C`: the Potency is 12.5 µM (active). Turning to `N#C/C(=C\c1ccc(-c2ccc(F)cc2F)o1)c1nc2ccccc2[nH]1`, the Potency is 8.2 µM (active).

With `COc1ccc2c(C)cc(SCC(=O)N(C)C3CCS(=O)(=O)C3)nc2c1` (stereo not given), the Potency is 20.6 µM (active). For the compound `Cc1cccc(CSc2cccc3cccnc23)c1`, the max response is -11.2%.

Take `Cc1ccc(/C(C#N)=C\c2ccc(N3CCOCC3)o2)cc1`: the Potency was 17.7 µM (active).

With `N#CC1=C(N)C(C#N)(C#N)[C@H](c2c(F)cccc2F)[C@H]2CC3(CC=C12)OCCO3`, the Potency was 16.4 µM (active). As for `CC(=O)/C(=C\N(C)C)Sc1ccc(Cl)cc1`, the max response is 12%.

As for `C=CCOC(=O)C1=C(C)Nc2nnnn2C1c1cccs1` (stereo not given), the max response was -7.35%. For `CCOc1ccc(NC(=O)/C(C#N)=C/c2ccc(N3CCCC3)c(C)c2)cc1`, the Potency is 2.06 µM (active). Take `NNC(=O)c1cc2sccc2s1`: the max response was 2.94%. In the case of `Cc1nc2c3cc(F)ccc3n(Cc3ccccc3)c2s1`, the Potency was 7.04 µM (active). `Cc1ccc2nc3sc(C(=O)N4CCCc5ccccc54)c(N)c3cc2c1`: the Potency is 7.9 µM (active). Regarding `O=C(NCCc1ccccc1Cl)c1ccc(Cn2c(=O)c3cccn3c3cccnc32)cc1`, the Potency is 14.6 µM (active).

Regarding `O=C(Nc1nnc(-c2ccc3c(c2)CCCC3)o1)c1c(F)cccc1F`, the max response was 11.9%. As to `CC[n+]1c(C=C2C=C(C)OC(C)=C2)sc2ccccc21`, the Potency is 4.11 µM (active). In the case of `Clc1ccc(/C=N/NC2=Nc3cccc4cccc2c34)cc1`, the Potency is 20.6 µM (active). As for `CC(=O)Nc1ccc(-c2ccnc3c2CC(C(=O)NCc2cccc(Cl)c2)O3)cc1` (stereo not given), the Potency was 3.14 µM (active). With `CCOC(=O)N1CCN(c2c(NCc3ccc(F)cc3)c(=O)c2=O)CC1`, the Potency is 14 µM (active).
